We go through 94 sequences from the supplement of paper PMC3334620.

In all, about 33,000 sequences were measured (“E-score (-0.5 to 0.5)”: median about -0.016, highest 2% from about 0.3 on). The list comes from a sample in which the highest values are over-represented; it also holds similar and randomly drawn sequences.

The assay addresses T1, Yer184c (UniProt P39961).
T1 sequence: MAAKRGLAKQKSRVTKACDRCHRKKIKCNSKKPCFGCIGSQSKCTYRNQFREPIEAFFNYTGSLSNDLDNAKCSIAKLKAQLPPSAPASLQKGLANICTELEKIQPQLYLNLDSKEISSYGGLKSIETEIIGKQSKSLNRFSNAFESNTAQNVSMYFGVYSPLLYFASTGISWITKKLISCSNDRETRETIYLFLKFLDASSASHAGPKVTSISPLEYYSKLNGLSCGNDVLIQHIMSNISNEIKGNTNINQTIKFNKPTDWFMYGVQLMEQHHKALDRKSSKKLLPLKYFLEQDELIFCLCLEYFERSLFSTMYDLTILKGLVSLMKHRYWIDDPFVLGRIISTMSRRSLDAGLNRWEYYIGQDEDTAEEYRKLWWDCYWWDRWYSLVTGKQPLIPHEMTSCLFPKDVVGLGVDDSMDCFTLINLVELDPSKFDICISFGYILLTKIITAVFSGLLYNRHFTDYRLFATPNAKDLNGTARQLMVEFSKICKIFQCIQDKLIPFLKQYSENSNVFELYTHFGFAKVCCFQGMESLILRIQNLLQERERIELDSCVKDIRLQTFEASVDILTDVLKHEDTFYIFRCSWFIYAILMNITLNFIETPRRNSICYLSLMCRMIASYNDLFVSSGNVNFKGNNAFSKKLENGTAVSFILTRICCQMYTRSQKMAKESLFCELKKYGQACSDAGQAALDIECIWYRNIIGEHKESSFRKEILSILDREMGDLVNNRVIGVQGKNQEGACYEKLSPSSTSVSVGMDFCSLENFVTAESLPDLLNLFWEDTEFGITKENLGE
Nature of the assay: PBM E-score (8-mer binding enrichment) (E-score (-0.5 to 0.5)); higher = stronger / more preferred TF binding. To be noted: protein concentration: 100 nM; construct: GST-full length. Summed up: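 Masliner-normalised scans of fluorescent anti-GST signal were the basis for scoring. That signal came from GST-tagged yeast transcription factors applied at about 100-200 nM to double-stranded universal all-10-mer Agilent arrays on fresh or once-stripped slides. Each ungapped eight-base word, pooled with its reverse complement, received an E-score from the Universal PBM Analysis Suite.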
Turning to GTTCCGCA, the “PBM E-score” value stood at 0.268. The value for AATAAATG was 0.174; that for GATCCGTA was 0.17.

On to CGTCCGTA, for which the “PBM E-score” value amounted to 0.0308. Then CCACTAAA, with -0.0267; and ATCCGCAT, with 0.111; and GAAGGGAA, with -0.203.

For the sequence GTTCGGTA, the “PBM E-score” value is 0.29. The value for ATCCGGTG was 0.353.

ATCCGGAC: the “PBM E-score” value came out at 0.322. Then GCTAACCA, with -0.0625; and CTCAACAG, with -0.0543; and GCTAGGAA, with 0.0829. The value for GACCATAA was 0.0623; that for CCTCCGGC was 0.3. The value for CCGCCGAA was 0.313; that for GAGTTAGC was -0.0328; that for AAGCGCCA was -0.208. As to GCCGGATA, the “PBM E-score” value worked out at 0.354. Then AGGCTCAG, with -0.163; and AGGAATAC, with -0.0183. The value for GACTCAAC was 0.0381; that for CCCGGCGA was 0.236. The value for AGGCCGGC was 0.265; that for CCATTTCC was 0.13; that for CAATCCGA was 0.184.

For the sequence ATGCCAAT, the “PBM E-score” value is -0.0596. For CGGACCAC, the “PBM E-score” value amounted to 0.244. On to AGAATTTA, for which the “PBM E-score” value was 0.121.

Turning to CGAACACC, the “PBM E-score” value is 0.0223.

With AGGCTCAA, the “PBM E-score” value is -0.157. Then ATCGGCGA, with 0.128; and AGACTAAG, with -0.0179; and ACAATCGG, with 0.307. The value for CACATTCG was 0.097.

With AACGGACT, the “PBM E-score” value worked out at 0.14. Consider ACGCCGAA, for which the “PBM E-score” value came out at 0.343.

In the case of GATCCAAA, the “PBM E-score” value was 0.196. Then GTCGGAAC, with 0.217. Take GGAGGGCC: the “PBM E-score” value is -0.308. Take GGATATGA: the “PBM E-score” value was determined as 0.0918.

Take CGGTAAAG: the “PBM E-score” value was 0.314. The value for TCTCCGAA was 0.325; that for ATCCACTG was -0.143; that for ACCCAATA was -0.0358. Then ATGGCGTA, with -0.111; and ATTCCGCG, with 0.242; and CGATACCG, with -0.0503. On to CCGGACAC, for which the “PBM E-score” value was 0.286. Then ACCGGATC, with 0.229; and CCCGAAGA, with 0.105.

As to AGGAACCG, the “PBM E-score” value is 0.179. Then ACCGAGAC, with 0.0458; and CCGATTCG, with 0.358.

On to CTTCCGCC, for which the “PBM E-score” value was 0.024.

For GCATCCGA, the “PBM E-score” value is 0.176.

ACCCGGAT: the “PBM E-score” value is 0.185. The value for ATACGAAT was 0.0699; that for AAGCCAAA was 0.0744.

As for AGTATCCG, the “PBM E-score” value stood at 0.332. Then ATAGAAAG, with -0.0692; and AACGCCGG, with 0.317; and CCTCGGCG, with 0.355.

On to ATAAAAAA, for which the “PBM E-score” value turned out to be 0.289.

Take CAGCCGGA: the “PBM E-score” value stood at 0.392. Then AGCCGTAG, with 0.155.

For GATCGCAC, the “PBM E-score” value is -0.0597.

As for GCAGGAAC, the “PBM E-score” value stood at -0.0354. Then GCTATGGA, with -0.192; and CGGGCCCA, with 0.0473. As for GTCGGCAA, the “PBM E-score” value was 0.263. The value for CAGCCGTA was 0.142. Then CCGGCGGA, with 0.369; and CCCGAACC, with 0.0911.

In the case of CATGCAAC, the “PBM E-score” value was -0.00764.

As to CCGGCCCA, the “PBM E-score” value is 0.181. The value for CGCGGCCG was 0.251.

For ATTTAATA, the “PBM E-score” value was determined as 0.313. For ACACGGAA, the “PBM E-score” value worked out at 0.295.

Consider GATCCGGA, for which the “PBM E-score” value was found to be 0.395. In the case of GCTATCCC, the “PBM E-score” value is -0.16. The value for CGGCACCA was 0.256. On to ATAGATAT, for which the “PBM E-score” value is 0.161. The value for AAAATGTA was -0.017; that for CTAGTGAG was -0.0187.

As to AATATTCG, the “PBM E-score” value was 0.0897. Then CTCCGGTC, with 0.248; and TAATATTA, with 0.381. Then CGCGGGGA, with 0.125; and ACTCTGTC, with -0.139. The value for GATGGACA was 0.183.

With CGGTAAAC, the “PBM E-score” value is 0.216. Then AGAGAGAT, with 0.0462; and GGCGGCGA, with 0.0554.
